KCNH2 WT inh – KCNH2 (human, wildtype) channel inhibition. U2OS, BacMam KCNH2, thallium flux FluxOr; hits give low values. 340,000 compounds, 0.37% hits. activity change, % at 1.84 µM. Q12809;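 active means maximum activity change below -70%; inconclusive means maximum activity change between -70% and -50%; inactive means maximum activity change above -50%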; further: on the % scale 0 is the no-effect control and ±100 the full control effect
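U2OS cells were transduced with wild-type KCNH2 virus (2.03 x 10^8 / mL) for 4 h at room temperature, then cultured overnight at 37 C. Thallium flux was read with FluxOr dye. Rate constants were normalized to DMSO controls.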
CBFb RUNX1 block – blocks binding between human CBF-beta and RUNX1. AlphaScreen CBFb-His/RUNX1-biotin binding, biochemical. Potency, µM (titrated, usually from 59.8 µM), for inactives: at the top dose activity, negative = inhibition, most hits filed as inhibitors. AID 1477. 230,000 tested, under 10 active. Q01196+Q13951; further: % of control where 0% means no effect
Target sequence (Q01196 whole entry, looked up): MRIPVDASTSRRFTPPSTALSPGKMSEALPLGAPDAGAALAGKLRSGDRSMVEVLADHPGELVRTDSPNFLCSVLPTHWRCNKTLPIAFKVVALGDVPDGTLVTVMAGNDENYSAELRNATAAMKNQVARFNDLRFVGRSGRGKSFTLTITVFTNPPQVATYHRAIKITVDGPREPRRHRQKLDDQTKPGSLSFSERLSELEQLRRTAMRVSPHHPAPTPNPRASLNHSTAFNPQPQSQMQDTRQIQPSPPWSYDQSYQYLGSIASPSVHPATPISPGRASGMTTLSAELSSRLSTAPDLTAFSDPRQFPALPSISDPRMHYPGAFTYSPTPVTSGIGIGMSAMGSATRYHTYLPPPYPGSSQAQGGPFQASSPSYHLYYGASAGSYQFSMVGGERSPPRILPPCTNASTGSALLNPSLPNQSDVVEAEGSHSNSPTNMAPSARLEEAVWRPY
Target sequence (Q13951 whole entry, looked up): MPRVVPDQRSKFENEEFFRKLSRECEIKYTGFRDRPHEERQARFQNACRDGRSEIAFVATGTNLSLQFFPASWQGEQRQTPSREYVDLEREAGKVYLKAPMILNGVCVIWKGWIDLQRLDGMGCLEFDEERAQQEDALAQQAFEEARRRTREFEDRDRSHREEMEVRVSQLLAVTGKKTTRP
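AlphaScreen proximity signal reports loss of binding between His-tagged CBF-beta and biotin-labelled RUNX1, each at 30 nM. Proteins are pre-associated for 20 minutes, compounds added for 15 minutes, then beads for 90 minutes, all at ambient temperature.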
PLK1 PBD block – blocks phosphopeptide binding to human PLK1 polo-box domain | P53350 | Plk1 PBD binding of FITC phosphopeptide, fluorescence polarization | Potency, µM, inactives show max response, negative = inhibition, actives largely listed as inhibitors | 360,000 compounds, 2.8% hits; further: potency means the concentration at half of the fitted maximal effect; series mostly up to about 57 µM; on the % scale 0 is the no-effect control and ±100 the full control effect; nearly all actives have a fitted effect of over 65% in size
KCNH2 3.1 block – inhibitors of human KCNH2 3.1 potassium channel isoform | U2OS KCNH2 3.1, thallium flux FluxOr; hits give low values | 340,000 compounds, 0.95% hits | AID 720553 | activity change, % (tested at about 1.8 µM);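 active means maximum activity change below -70%; inconclusive means maximum activity change from -70% to -50%; inactive means maximum activity change above -50%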;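 further: thallium influx rate constant from kinetic fluorescence after stimulation buffer; on the % scale 0 is the no-effect control and ±100 the full control effect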
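FluxOr-based Tl+ influx in U2OS cells transduced with KCNH2 3.1 virus; rate constants normalized to DMSO controls.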
MBNL1-CUG inh – inhibitors of human MBNL1 binding to CUG repeat RNA; 280,000 compounds, 0.036% hits; AID 2675; TR-FRET MBNL1-His/biotin-(CUG)12 binding, 665/545 ratio; Q9NR56; Potency, µM (top dose mostly 57.5 µM), for inactives: at the top dose activity change, negative = inhibition, actives largely listed as inhibitors; active means well fitted inhibition curve with a large enough effect in the signal ratio, with a control signal flat, not every such curve was filed as active; inconclusive means small, poorly fitted or top-dose-only effect, or effect the other way, or a change in a side signal; inactive means no such curve, though single readings can be large or run the other way; the % refers to the signal ratio; further: potency means the concentration at half of the fitted maximal effect; on the % scale 0 is the no-effect control and ±100 the full control effect
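MBNL1-His + Biotin-(CUG)12, cpd titration 92 nM–58 uM; Tb anti-His Ab 0.055 ng/ul, SA-XL665 5 nM (final); 60 min RT; ratiometric 665/545 nm, Ex 340 nm; normalized to buffer and full-complex controls.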
VDR inhibitor – inhibitors of human vitamin D receptor. 400,000 compounds, 0.93% hits. Potency, µM, for inactives: max response, negative = inhibition, most hits filed as inhibitors. VDR-SRC2-3 peptide fluorescence polarization, 2 h; further: potency means the concentration at half of the fitted maximal effect; on the % scale 0 is the no-effect control and ±100 the full control effect
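Fluorescence polarization assay measuring small-molecule disruption of VDR binding to the coregulator peptide SRC2-3. Compounds were pin-transferred (23 nl) into the reagent mix and incubated 2 h at room temperature before reading.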
Starred values were filed as active, the others as inactive; [ ] = dose if it differs, or a comment. In the library only some 3.8% were active in any assay of this set; here they are far more common. Unless noted, the call rests on the fitted dose curve; in most records, active means well fitted curve in the direction sought with a large enough effect; inconclusive means small, poorly fitted or top-dose-only effect, or another doubt; inactive means no such curve, though single readings can be large; an effect the other way counts as inactive or inconclusive.

What do the screens show for `CC(C)OCCCNC(=O)CN1CCN(Cc2ccccc2Cl)C1=O`?
KCNH2 WT inh: 2; CBFb RUNX1 block: 5%; PLK1 PBD block: 3.4µM*; KCNH2 3.1 block: -2; MBNL1-CUG inh: 0%; VDR inhibitor: -24%

What do the screens show for `CCCOc1ccc(C(=O)NNC(=S)NC(=O)c2ccccc2)cc1`?
KCNH2 WT inh: inconclusive; PLK1 PBD block: -21%; KCNH2 3.1 block: -1; MBNL1-CUG inh: -8%; VDR inhibitor: -13%

What do the screens show for `Cc1ccc(C(=O)c2ccc(C)cc2)cc1`?
KCNH2 WT inh: 0; CBFb RUNX1 block: -12%; PLK1 PBD block: 4%; KCNH2 3.1 block: -12; MBNL1-CUG inh: -3%; VDR inhibitor: 21%

What do the screens show for `CCc1cc2c(=O)n(Cc3ccco3)c(SCC(=O)NCC3CCCO3)nc2s1` (stereo unspecified)?
KCNH2 WT inh: 6; PLK1 PBD block: -10%; KCNH2 3.1 block: -3; MBNL1-CUG inh: -2%; VDR inhibitor: 0%

How did O=C(c1ccc2c(c1)N(Cc1ccc(F)cc1)CCS2)N1CCN(c2ccccc2)CC1 do in these assays?
VDR inhibitor: -7%

Results for OC(COC(c1ccc(F)cc1)c1ccc(F)cc1)CN1CCCC1 (stereo unspecified) ?
KCNH2 WT inh: -22; PLK1 PBD block: -5%; KCNH2 3.1 block: -83*; MBNL1-CUG inh: -21%; VDR inhibitor: -1%

Results for COc1ccccc1C(=O)/C=C/c1ccc(N2CCCCC2)c([N+](=O)[O-])c1 ?
KCNH2 WT inh: -7; CBFb RUNX1 block: -1%; PLK1 PBD block: -14%; KCNH2 3.1 block: -14; MBNL1-CUG inh: 12%; VDR inhibitor: 79µM*

How did C=CCn1c(SCC(C)=O)nc2scc(-c3ccco3)c2c1=O do in these assays?
KCNH2 WT inh: -11; PLK1 PBD block: inconclusive; KCNH2 3.1 block: -11; MBNL1-CUG inh: 6%; VDR inhibitor: 79µM*

What do the screens show for `O=C(/C=C/c1ccccc1)c1cc(Br)ccc(=O)c1O`?
KCNH2 WT inh: -12; CBFb RUNX1 block: -29%; PLK1 PBD block: 27µM*; KCNH2 3.1 block: 0; MBNL1-CUG inh: 14%; VDR inhibitor: 22µM*

How did CCC1S/C(=N/C(=O)NC2CCCCC2)NC1=O (stereo unspecified) do in these assays?
KCNH2 WT inh: 7; CBFb RUNX1 block: 14%; PLK1 PBD block: 2%; KCNH2 3.1 block: 0; MBNL1-CUG inh: 9%; VDR inhibitor: -1%

How did COc1ccc(CN=Cc2c(C(F)(F)F)[nH][nH]c2=O)cc1 do in these assays?
KCNH2 WT inh: -8; CBFb RUNX1 block: 1%; PLK1 PBD block: 27µM*; KCNH2 3.1 block: 12; MBNL1-CUG inh: 4%; VDR inhibitor: -14%

Results for COc1ccc(CC(=O)NCc2nn(-c3ccccc3)nc2C)cc1OC ?
KCNH2 WT inh: 0; CBFb RUNX1 block: 0%; PLK1 PBD block: -3%; KCNH2 3.1 block: -180*; MBNL1-CUG inh: -2%; VDR inhibitor: -21%

What do the screens show for `Cc1ccc(-c2nnn3c2nc(NCCc2ccccc2)c2ccccc23)cc1`?
VDR inhibitor: -3%

Results for O=C(CSc1nc2c(c(=O)[nH]1)CCCC2)Nc1ccccc1C(F)(F)F ?
VDR inhibitor: -5%

Results for N#Cc1ccc(C(=O)Nc2nnc(-c3cccs3)o2)cc1 ?
KCNH2 WT inh: -5; CBFb RUNX1 block: -10%; PLK1 PBD block: 27µM*; KCNH2 3.1 block: -9; MBNL1-CUG inh: 2%; VDR inhibitor: inconclusive

Results for O=C(Cn1c(=O)n(Cc2ccco2)c(=O)c2cccnc21)Nc1ccccc1F ?
VDR inhibitor: -9%

How did Cc1cc(C)nc(NC2=NCC(=O)N2c2ccc(F)c(Cl)c2)n1 do in these assays?
KCNH2 WT inh: -6; CBFb RUNX1 block: 1%; PLK1 PBD block: 0%; KCNH2 3.1 block: 0; MBNL1-CUG inh: 4%; VDR inhibitor: -12%

Results for CCOc1ccc(CCNC(=O)c2ccc(-c3nc(COc4ccc(C)cc4)c(C)o3)cc2)cc1 ?
VDR inhibitor: 5%

How did CC(C)(C)NC(=O)C(c1ccc(F)cc1)N(CCc1ccccc1)C(=O)c1ccn[nH]1 (stereo unspecified) do in these assays?
KCNH2 WT inh: 2; CBFb RUNX1 block: 5%; PLK1 PBD block: 27µM*; KCNH2 3.1 block: -1; MBNL1-CUG inh: -13%; VDR inhibitor: -6%

Results for Cc1ccc(C(=O)Nc2nnc(SCc3cc(=O)c4c(C)ccc(C)c4[nH]3)s2)cc1 ?
VDR inhibitor: 10%

How did Fc1ccc(C2=CC(c3ccco3)n3ncnc3N2)cc1 (stereo unspecified) do in these assays?
KCNH2 WT inh: -4; CBFb RUNX1 block: 3%; PLK1 PBD block: -26%; KCNH2 3.1 block: -14; MBNL1-CUG inh: inconclusive; VDR inhibitor: -21%

Results for O=C1SC(SC(=Nc2ccccc2)Nc2ccccc2)C(=O)N1c1ccccc1 (stereo unspecified) ?
KCNH2 WT inh: 4; CBFb RUNX1 block: -11%; PLK1 PBD block: 6.7µM*; KCNH2 3.1 block: -10; MBNL1-CUG inh: 17%; VDR inhibitor: 89µM*

Results for CCOc1ccc(N(C)C(CNS(=O)(=O)c2ccccc2)c2ccccc2)cc1 (stereo unspecified) ?
VDR inhibitor: 25%

How did Cc1cc(F)ccc1S(=O)(=O)Nc1c(C)n(C)n(-c2ccccc2)c1=O do in these assays?
KCNH2 WT inh: -8; CBFb RUNX1 block: 5%; PLK1 PBD block: 3%; KCNH2 3.1 block: -74*; MBNL1-CUG inh: -10%; VDR inhibitor: 3%

Results for Cn1c(Cc2ccccc2)nnc1SCC(=O)c1ccc(Br)s1 ?
KCNH2 WT inh: -4; CBFb RUNX1 block: -2%; PLK1 PBD block: 21µM*; KCNH2 3.1 block: -8; MBNL1-CUG inh: inconclusive; VDR inhibitor: -28%

How did CCOC(=O)C1=C(C)N(C)C(=O)NC1c1cccc2ccccc12 (stereo unspecified) do in these assays?
KCNH2 WT inh: -8; PLK1 PBD block: 11µM*; KCNH2 3.1 block: 5; MBNL1-CUG inh: 0%; VDR inhibitor: inconclusive

How did COc1ccc(OC)c(CNS(=O)(=O)c2cc(-c3onc(C)c3C)ccc2C)c1 do in these assays?
VDR inhibitor: 16%

How did O=C(Nn1cnnc1)c1ccc(Br)s1 do in these assays?
KCNH2 WT inh: -1; CBFb RUNX1 block: 7%; PLK1 PBD block: -2%; KCNH2 3.1 block: -186*; MBNL1-CUG inh: -6%[11.5 µM]; VDR inhibitor: inconclusive

What do the screens show for `Cc1ccc(NC(=O)c2oc3ccccc3c2NC(=O)C23CC4CC(CC(C4)C2)C3)cc1`?
VDR inhibitor: -22%

What do the screens show for `O=C(CSCCc1ccccn1)Nc1ccccn1`?
KCNH2 WT inh: -3; CBFb RUNX1 block: 2%; PLK1 PBD block: inconclusive; KCNH2 3.1 block: -5; MBNL1-CUG inh: 4%; VDR inhibitor: inconclusive
